Hits are enriched below; roughly 5.9% of the tested compounds scored in any of these assays.
HEK293 tox: qHTS of GLP-1 Receptor Inverse Agonists: Cytotox Screen; HEK293 cAMP-luciferase reporter cells, luminescence, 24 h; Potency, µM (titrated, usually from 38.3 µM), inactives show at the top dose activity change, negative = inhibition, most hits filed as inhibitors; 410,000 compounds, 0.13% hits;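 also: loss of luciferase light is scored as toxicity; % is scaled to controls: 0 for no effect and ±100 for the full control effect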
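To flag toxic compounds, the library was rerun on cells for 24 hr at 37 deg C and 5% CO2. Viability-linked luminescence was captured 12 min after adding luciferase detection reagent.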
RORgamma inh: qHTS for inhibitors of ROR gamma transcriptional activity | 310,000 compounds, 5.4% hits | Drosophila S2 Gal4-RORgamma UAS-luciferase reporter, 20 h | Potency, µM (series often up to 53.6 µM), without a hit: at the highest dose activity change, negative = inhibition, actives largely listed as inhibitors | AID 2551, 2010 | Nuclear receptor ROR-gamma (Mus musculus), P51450; also: % is scaled to controls: 0 for no effect and ±100 for the full control effect; nearly all actives have a fitted effect of over 60% in size
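Luminescence from a UAS-regulated Photinus luciferase reporter in stably transfected Drosophila Schneider cells is measured; decreased signal marks ROR gamma inhibition. Fusion expression is induced by 700 uM copper sulfate for 20 hr.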
GLP1R inv ag: qHTS of GLP-1 Receptor Inverse Agonists (Inhibition Mode); HEK293 GLP-1R CRE-luciferase, luminescence, 24 h; GLP-1R form is constitutively active; Potency, µM (doses to about 38.3 µM), for the others: top-dose activity change, negative = inhibition, hits mostly inhibitors; 410,000 compounds, 1.6% hits; also: % is scaled to controls: 0 for no effect and ±100 for the full control effect; nearly all actives have a fitted effect of over 55% in size
Target sequence (P43220 whole entry, looked up): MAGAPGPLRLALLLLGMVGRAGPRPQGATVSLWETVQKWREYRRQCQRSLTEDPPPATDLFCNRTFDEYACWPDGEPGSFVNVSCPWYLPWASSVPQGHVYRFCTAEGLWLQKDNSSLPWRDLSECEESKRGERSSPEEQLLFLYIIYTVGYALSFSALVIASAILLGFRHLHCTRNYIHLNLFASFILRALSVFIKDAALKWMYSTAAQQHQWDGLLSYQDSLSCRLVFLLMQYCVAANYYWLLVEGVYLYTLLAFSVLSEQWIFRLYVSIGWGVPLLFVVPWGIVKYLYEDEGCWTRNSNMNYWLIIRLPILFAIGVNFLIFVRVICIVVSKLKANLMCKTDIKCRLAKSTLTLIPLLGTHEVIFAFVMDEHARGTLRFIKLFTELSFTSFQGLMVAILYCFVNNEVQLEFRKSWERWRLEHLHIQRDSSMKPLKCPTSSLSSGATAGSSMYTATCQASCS
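Luminescence readout: a drop in cAMP-driven luciferase signal flags inverse agonism at a constitutively active GLP-1R stably expressed in HEK293. Compound exposure lasted 24 hr at 37 deg C, 5% CO2.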
Gal4-VP16 FLuc: VP16 counterscreen qHTS for inhibitors of ROR gamma transcriptional activity | Drosophila S2 Gal4-VP16 UAS-luciferase, luminescence, 20 h | Potency, µM (titrated, usually from 53.6 µM), without a hit: at the top dose activity, negative = inhibition, actives largely listed as inhibitors | 310,000 compounds, 3.5% hits | AID 2546, 2010;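 also: Gal4-VP16 expression switched on by copper sulfate through the metallothionein promoter; % is scaled to controls: 0 for no effect and ±100 for the full control effect; nearly all actives have a fitted effect of over 50% in size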
GLP1R ag: qHTS of GLP-1 Receptor Agonists; Glucagon-like peptide 1 receptor (Homo sapiens), P43220; 380,000 compounds, 0.007% hits; Potency, µM (highest dose often 45.6 µM), for the others: top-dose activation, most hits filed as activators; HEK293 GLP-1R CRE-luciferase, luminescence, 4-6 h; cells express a hypersensitive GLP-1R form; AID 624172, 2012; also: % of control where 0% means no effect
* = called active by the depositor; i = inactive; ? = inconclusive; . = no result shown; ! = not active in a repeat; [ ] = remark or other dose. Calls follow the shape of the dose curve; as a rule, active = well fitted curve in the direction sought with a large enough effect; inconclusive = small, poorly fitted or top-dose-only effect, or another doubt; inactive = no such curve, though single readings can be large; an effect the other way counts as inactive or inconclusive. Potency is read from the fitted curve at half-maximal effect.

SMILES | HEK293 tox | RORgamma inh | GLP1R inv ag | Gal4-VP16 FLuc | GLP1R ag
COCc1cc(OC)nc(-c2csc(C)n2)n1 | -28.2% | 11.2µM* | 2.0% | -23.4% | -6.7%
Cc1cc(C)nc(-n2nc(C)cc2NC(=O)CNCc2ccccc2)n1 | -0.5% | 5.62µM* | 16.5% | ? | -13.8%
Cc1ccc(NC(=O)O/N=C/c2c(C)nn(C(C)(C)C)c2C)cc1Cl | 5.7% | 0.282µM* | ? | 0.282µM* | -3.7%
CCc1cc2c(=O)c(-c3nc4ccccc4n3C)c(COCC(=O)O)oc2cc1OC(=O)C(C)(C)C | 176.7% | 4.47µM* | 0.0% | -23.6% | 0.8%
Cc1cccc(C(=O)Nc2nc(-c3ccc(Br)cc3)ns2)c1 | -5.6% | . | 13.7% | . | .
COc1ccccc1Nc1nc(C)cs1 | -5.3% | 11.2µM*! | ? | ? | -3.7%
O=C(OCC(F)(F)F)[C@H](O)[C@@H](O)C(=O)OCC(F)(F)F | . | 13.9% | . | 1.6% | .
CC(C)C[C@H](NC(=O)[C@H](CC(C)C)NC(=O)[C@H](Cc1ccccc1)NC(=O)[C@@H](N)CO)C(=O)N[C@@H](CCCN=C(N)N)C(=O)N[C@@H](CC(N)=O)C(=O)O | . | 21.4% | . | -1.6% | .
CCc1ccccc1NC(=O)NC1CCCCC1 | -1.8% | -11.2% | -10.4% | 2.9% | 2.9%
O=C(C=Cc1ccccc1O)c1ccccc1O | -15.8% | . | 7.94µM* | . | 6.5%
CCOC(=O)c1c(NC(=O)C(=O)N/N=C/c2ccccc2O)sc2c1CCCCC2 | 0.0% | 1µM* | ? | 1.26µM* | -12.9%
CCCC[C@@H](C=O)NC(=O)[C@H](CC(C)C)NC(=O)[C@H](CC(C)C)NC(C)=O | . | ? | . | -14.3% | .
CO/N=C\[C@@H](NS(=O)(=O)c1ccc(C)cc1)[C@H](C)/C=C\CC(=O)OC | . | 7.5%[10 µM] | . | 8.4%[10 µM] | .
C=CC[n+]1c(-c2ccc(OCC)cc2)csc1NNC(=O)Nc1ccccc1 | -24.3% | 15.8µM* | -25.1% | ? | 16.2%
Cc1[nH]n(C(N)=S)c(=O)c1N=Nc1ccc2ccccc2c1 | ? | 1µM* | ? | 3.98µM* | 2.8%
Cc1nc2cc(-c3cccc(F)c3)nn2c(C)c1CCC(=O)NC(C)CCc1ccco1 (stereo not drawn) | -3.9% | 11.2µM* | ? | -2.3% | -4.2%
CC(=O)c1cccc(Oc2cc(NN3CCCCC3)c([N+](=O)[O-])cc2[N+](=O)[O-])c1 | ? | 34.6% | 10µM* | 3.1% | 17.9%
CCOc1ccc(-c2c(C(=O)N/N=C(\C)c3ccco3)nnn2-c2nonc2N)cc1 | 1.3% | 0.5% | 1.7% | -12.0% | -1.2%
COc1ccc(NC2=NC(=S)N(c3cccc(C)c3)C23CCCCC3)cc1 | 0.7% | 2µM* | 11.3% | ? | -4.7%
CC(C)CCNC(=O)C1CCN(C(=O)c2cc3sccc3n2Cc2ccc(Cl)cc2)CC1 | -15.2% | . | -27.6% | . | .
COCCCNC(=S)NNC(=S)Nc1ccccc1 | 23.8% | ? | 6.6% | -7.6% | 9.7%
COc1ccc(-c2oc3ncnc(NCCCN4CCOCC4)c3c2-c2ccc(OC)cc2)cc1 | -6.7% | ? | -0.4% | 15.8µM* | 12.8%
COc1ccc(/C=C2\SC(=S)N(CCCCCC(=O)Nc3cc(C)on3)C2=O)cc1OC | -2.1% | 8.1% | 9.5% | -9.9% | -10.3%
COc1ccc(C2SCCN2C(=S)Nc2ccc(Cl)cc2)cc1 (stereo not drawn) | -0.3% | 12.6µM* | ? | ? | -13.0%
CC(C)CCN(Cc1ccco1)C(=O)c1cc2c(Cl)nc3ccccc3c2s1 | 3.1% | . | 3.0% | . | 2.2%
SMILES | HEK293 tox | RORgamma inh | GLP1R inv ag | Gal4-VP16 FLuc | GLP1R ag
Oc1cccc(/C=N/Nc2nn3cnnc3c3ccccc23)c1 | -5.5% | -33.9% | 1.1% | -12.3% | -1.0%
Cc1ccc(S(=O)(=O)NCC(c2ccco2)N2CCN(c3ccccc3F)CC2)cc1 (stereo not drawn) | 10.7% | . | ? | . | .
CCCOc1ccc(-c2c(C(=O)N/N=C/c3cccs3)nnn2-c2nonc2N)cc1 | 5.9% | 2.24µM* | ? | 3.16µM* | -2.5%
COc1cccc([C@@H]2Oc3ccc(OC)cc3C(=O)[C@H]2OC(=O)Nc2ccc(C)c(Br)c2)c1 | . | -16.7% | . | 1.4% | .
CC(=O)N(C)c1ccc(C(O)(C(F)(F)F)C(F)(F)F)cc1 | -4.7% | 12.6µM* | -4.2% | -11.8% | 7.1%
CCOC(=O)c1ccc(Cl)c(NC(=O)c2ccc(-c3ccccc3)cc2)c1 | 1.9% | -2.9% | 8.3% | ? | -2.5%
Cc1onc(-c2c(Cl)cccc2Cl)c1C(=O)N/N=C(\N)COc1ccc(Cl)cc1 | -19.0% | 0.447µM* | 0.0% | 0.501µM* | -12.9%
C=CCn1c(C(CCCC)CC(O)COCC(C)C)n[nH]c1=S (stereo not drawn) | -29.5% | 10µM* | -7.7% | ? | 8.9%
O=C(NCc1cccnc1)c1ccc(-c2ccc(Cl)cc2)o1 | 1.8% | ? | 18.4% | -11.8% | -2.7%
Cc1ccc(NC(=O)C(Cc2ccccc2)n2cccc2)c(C)c1 (stereo not drawn) | 11.3% | . | ? | . | .
O=C(N/N=C/c1ccco1)c1ccncc1 | 1.4% | ? | 28.8% | ? | -11.1%
Brc1ccc(-c2csc(N3CCCCCC3)n2)cc1 | 0.6% | 11.2µM* | 0.6% | ? | 14.5%
Oc1oc(-c2ccccc2)nc1/C=N/c1nccs1 | 14.2% | 15.8µM* | 0.0% | ? | 2.0%
COC(=O)[C@@H](NC(=O)O[C@@H]1C(=O)c2ccc(OC)cc2O[C@H]1c1ccc2c(c1)OCO2)C(C)C | . | 16.0% | . | 6.7% | .
CCOC(=O)c1ccc(NC(=O)C(CC)Sc2nc3ccncc3[nH]2)cc1 (stereo not drawn) | -8.7% | . | 28.7% | . | .
Cc1c(N=C2NC(=O)/C(=C/c3ccc(O)cc3)S2)c(=O)n(-c2ccccc2)n1C | -18.1% | 5.01µM* | 21.3% | ? | 3.8%
COc1ccccc1N1CCN(Cc2ccc(OC)c(OC)c2OC)CC1 | ? | 11.7% | 0.0% | -3.9% | 0.9%
CCOC(=O)c1csc(NC(=O)CC2CCCC2)n1 | 2.7%[7.66 µM] | 11.2µM* | -2.4%[7.66 µM] | -19.8% | -0.8%
Clc1cccc(N2CCN(c3nnnn3-c3ccccc3)CC2)c1 | -27.8% | 16.5% | ? | -8.4% | 6.3%
CCc1ccc2nc(N(CCN(C)C)C(=O)c3ccc4ccccc4c3)sc2c1 | 7.9% | -2.3% | 12.6µM* | 2.7% | -0.9%
Cc1c(CCC(=O)N2CCC(C(=O)O)(c3ccccc3)CC2)c(=O)oc2cc3oc4c(c3cc12)CCCC4 | 1.0% | 1.12µM* | 29.0% | ? | -4.9%
